Measurements published in PubChem BioAssay (NCI).
The panel holds about 83,000 compounds, 20% with a hit somewhere; the sample as a whole holds those more often.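 How to read the values: 0–100, growth inhibition (40 = 60% inhibited); 0, no net growth; -100 to 0, cell death (-40 = 40% of starting cells died; -100 = all dead).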 Unmarked numbers belong to inactive results. Calls of active or inactive are those of the source. How the source made its calls: active means growth percent below 10; inactive means the rest.

test system: HL-60(TB) leukemia; assay: NCI-60 one-dose screen, 48 h (100 = growth as untreated, 0 = no growth, -100 = all killed); details: 10 µM unless noted

SMILES | growth
Cc1cc2oc(=O)cc(CP(=O)(O)O)c2cc1O | 111%
CCCCCN(CCCCC)CCCCCCCCN1CCCc2ccccc21 | -14.2% (active)
O=S(=O)(/N=C1C=C/C(=N\S(=O)(=O)c2ccccc2)c2ccccc2\1)c1ccccc1 | 100%
CC[C@H](C)[C@@H]1NC(=O)[C@H]([C@@H](C)O)NC(=O)C(Cc2ccccc2)NC(=O)[C@@H]2CCCN2C(=O)C(C(C)C)NC(=O)C(Cc2ccccc2)NC(=O)CNC(=O)[C@@H]2CCCN2C1=O (some centres undefined) | 5.19% (active)
Cc1ccc2c(C(C[N+](=O)[O-])c3ccco3)c(-c3ccccc3)[nH]c2c1 (centres undefined) | -5.69% (active)
O=C1/C(=C/c2ccc(Cl)cc2)CN(C(=O)CCN2CCC(=NO)CC2)C/C1=C\c1ccc(Cl)cc1 | -13% (active)
Fc1ccc(Nc2ccc3cc(OCCCN4CCOCC4)ccc3n2)cc1F | 75.4%
CCCCc1oc2ccccc2c1C(=O)c1ccc(O)cc1 | 68%
O=C(c1ccccc1)N(CCc1ccc(Cl)cc1)C(=S)N(C(=O)c1ccccc1)c1ccccc1 | 90.3%
